Measured values taken from article PMC7826789 (International Journal of Molecular Sciences, 2021).

For `C=CC(=O)Nc1cc(-n2c(=O)ccc3cnc4ccc(-c5ccc(NS(C)(=O)=O)cc5)cc4c32)ccc1C` [BMX-IN-1], the Kinases covered (BTK) was “BTK”.
`C#Cc1cccc(Nc2ncnc3cc(OC)c(OC4CCN(C)CC4)cc23)c1` [BI00007366] was tested, and the Kinases covered (BUB1) was “BUB1”.
With `COc1cc2ncnc(Nc3ccc(F)c(Cl)c3)c2cc1O[C@H]1CC[C@H](N)CC1` [BIBW3133BS] the Kinases covered (BUB1) was “BUB1”.
For `CN(C)C/C=C/C(=O)Nc1ccc(C(=O)N2CCC[C@@H](Nc3ncc(Cl)c(-c4c[nH]c5ccccc45)n3)C2)cc1` [THZ531], the Kinases covered (CDK12) was “CDK12” and the Kinases covered (CDK13) was “CDK13”.
For `COC[C@@H](C)N[C@H]1CC[C@H](Nc2cc(-c3cccc(NCC4(C#N)CCOCC4)n3)c(Cl)cn2)CC1` [NVP-2], the Kinases covered (CDK13) was “CDK13” and the Kinases covered (CDK9) was “CDK9”.
`Cn1ncc2cc(-c3cnc(N)c(Cl)c3N3CCC4(CCNC4=O)CC3)ccc21` [CCT251921] was tested, and the Kinases covered (CDK19) was “CDK19” and the Kinases covered (CDK8) was “CDK8”.
In the case of `Cn1cc(-c2ccc(-c3cncc(Cl)c3N3CCC4(CCNC4=O)CC3)cc2)cn1` [CCT251545], the Kinases covered (CDK19) is reported as “CDK19” and the Kinases covered (CDK8) is reported as “CDK8”.
In the case of `CC(C)COC(=O)c1ccc2c(c1)/C(=C/Nc1ccc(S(N)(=O)=O)cc1)C(=O)N2` [GW416981X], the Kinases covered (CDK3) is reported as “CDK3”.
In the case of `CCC(NN(C)C)=C1C(=O)Nc2ccc(C(C)=O)cc21` [BI00036838], the Kinases covered (CDK7) is reported as “CDK7”.
`CN(C)C/C=C/C(=O)Nc1ccc(C(=O)Nc2cccc(Nc3ncc(Cl)c(-c4c[nH]c5ccccc45)n3)c2)cc1` [THZ1] was tested, and the Kinases covered (CDK7) was “CDK7”.
